# Measurements taken from article PMC5540273 (PLoS ONE, 2017).
# Read-outs that look alike come from different tables or passages of the source.
# Experiments:
# CSNK1G1 = conditions: concentration: 1 μM,replicates: in singlicate; n = 1
# CSNK1G2 = conditions: concentration: 1 μM,replicates: in singlicate; n = 1
# CSNK1G3 = conditions: concentration: 1 μM,replicates: in singlicate; n = 1
# CSNK2A1 = conditions: n = 1
# CSNK2A2 = conditions: n = 1
# CTK = system: T1, CTK; conditions: concentration: 1 μM,replicates: in singlicate; n = 1
# T1 construct: gene MATK
# DAPK1 = conditions: concentration: 1 μM,replicates: in singlicate; n = 1
# DAPK2 = conditions: concentration: 1 μM,replicates: in singlicate; n = 1
# DAPK3 = conditions: concentration: 1 μM,replicates: in singlicate; n = 1
# DCAMKL1 = system: T2, DCAMKL1; conditions: concentration: 1 μM,replicates: in singlicate; n = 1
# T2 construct: gene DCLK1
# DCAMKL2 = system: T3, DCAMKL2; conditions: concentration: 1 μM,replicates: in singlicate; n = 1
# T3 construct: gene DCLK2
# DCAMKL3 = system: T4, DCAMKL3; conditions: concentration: 1 μM,replicates: in singlicate; n = 1
# T4 construct: gene DCLK3
# DDR1 = conditions: concentration: 1 μM,replicates: in singlicate; n = 1
# DDR2 = conditions: concentration: 1 μM,replicates: in singlicate; n = 1
# DLK = system: T5, DLK; conditions: concentration: 1 μM,replicates: in singlicate; n = 1
# T5 construct: gene MAP3K12
# DMPK2 = system: T6, DMPK2; conditions: concentration: 1 μM,replicates: in singlicate; n = 1
# T6 construct: gene CDC42BPG
# DMPK = conditions: concentration: 1 μM,replicates: in singlicate; n = 1
# DRAK1 = system: T7, DRAK1; conditions: concentration: 1 μM,replicates: in singlicate; n = 1
# T7 construct: gene STK17A
# DRAK2 = system: T8, DRAK2; conditions: concentration: 1 μM,replicates: in singlicate; n = 1
# T8 construct: gene STK17B
# DYRK1A = conditions: concentration: 1 μM,replicates: in singlicate; n = 1
# [1] = concentration: 1 μM,replicates: in singlicate
# 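Note: KINOMEscan kinase panel screen.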
smiles,measurement,setting,value
COc1cccc(OC)c1C(=O)Nc1cccc(-c2nn3ccccc3c2-c2ccnc(Nc3cccc(F)c3)n2)c1 [GSK361065],%Inh,CSNK1G1,14%
same,%Inh,CSNK1G2,17%
same,%Inh,CSNK1G3,3%
same,%Inh,CSNK2A1; 1 µM,0%
same,%Inh,CSNK2A2; 1 µM,23%
same,%Inh,CTK,21%
same,%Inh,DAPK1,10%
same,%Inh,DAPK2,6%
same,%Inh,DAPK3,0%
same,%Inh,DCAMKL1,16%
same,%Inh,DCAMKL2,0%
same,%Inh,DCAMKL3,16%
same,%Inh,DDR1,99.3%
same,%Inh,DDR2,57%
same,%Inh,DLK,0%
same,%Inh,DMPK2,84%
same,%Inh,DMPK,2%
same,%Inh,DRAK1,12%
same,%Inh,DRAK2,12%
same,%Inh,DYRK1A,0%
CCN1CCN(CCCC(=O)Nc2n[nH]c3nc(-c4ccc(O)cc4)c(Br)cc23)CC1 [SB-731579],%Inh,CSNK1G1,0%
same,%Inh,CSNK1G2,0%
same,%Inh,CSNK1G3,0%
same,%Inh,CSNK2A1; [1],0%
same,%Inh,CSNK2A2; [1],0%
same,%Inh,CTK,34%
same,%Inh,DAPK1,41%
same,%Inh,DAPK2,31%
same,%Inh,DAPK3,61%
same,%Inh,DCAMKL1,0%
same,%Inh,DCAMKL2,18%
same,%Inh,DCAMKL3,99.1%
same,%Inh,DDR1,38%
same,%Inh,DDR2,41%
same,%Inh,DLK,8%
same,%Inh,DMPK2,0%
same,%Inh,DMPK,89%
same,%Inh,DRAK1,44%
same,%Inh,DRAK2,0%
same,%Inh,DYRK1A,38%
NC(=O)c1ccc(-c2cc3ncnc(SCC(=O)O)c3s2)cc1,%Inh,CSNK1G1,0%
same,%Inh,CSNK1G2,17%
same,%Inh,CSNK1G3,4%
same,%Inh,CSNK2A1; [1],74%
same,%Inh,CSNK2A2; [1],78%
same,%Inh,CTK,0%
same,%Inh,DAPK1,0%
same,%Inh,DAPK2,0%
same,%Inh,DAPK3,5%
same,%Inh,DCAMKL1,20%
same,%Inh,DCAMKL2,9%
same,%Inh,DCAMKL3,17%
same,%Inh,DDR1,0%
same,%Inh,DDR2,9%
same,%Inh,DLK,0%
same,%Inh,DMPK2,24%
same,%Inh,DMPK,0%
same,%Inh,DRAK1,98.3%
same,%Inh,DRAK2,100%
same,%Inh,DYRK1A,94.8%
C[C@@H](Oc1cc(-n2cnc3ccc(-c4ccncc4)cc32)sc1C(N)=O)c1ccccc1Cl [GSK483724],%Inh,CSNK1G1,9%
same,%Inh,CSNK1G2,14%
same,%Inh,CSNK1G3,29%
same,%Inh,CSNK2A1; [1],52%
same,%Inh,CSNK2A2; [1],89%
same,%Inh,CTK,0%
same,%Inh,DAPK1,0%
same,%Inh,DAPK2,0%
same,%Inh,DAPK3,19%
same,%Inh,DCAMKL1,88%
same,%Inh,DCAMKL2,18%
same,%Inh,DCAMKL3,0%
same,%Inh,DDR1,37%
same,%Inh,DDR2,8%
same,%Inh,DLK,17%
same,%Inh,DMPK2,2%
same,%Inh,DMPK,47%
same,%Inh,DRAK1,81%
same,%Inh,DRAK2,0%
same,%Inh,DYRK1A,82%
Cn1ccc2ncnc(Oc3ccc(NC(=O)Nc4cccc(C(F)(F)F)c4)c(Cl)c3)c21,%Inh,CSNK1G1,0%
same,%Inh,CSNK1G2,3%
same,%Inh,CSNK1G3,0%
same,%Inh,CSNK2A1; [1],0%
same,%Inh,CSNK2A2; [1],5%
same,%Inh,CTK,0%
same,%Inh,DAPK1,89%
same,%Inh,DAPK2,0%
same,%Inh,DAPK3,0%
same,%Inh,DCAMKL1,46%
same,%Inh,DCAMKL2,0%
same,%Inh,DCAMKL3,7%
same,%Inh,DDR1,99.9%
same,%Inh,DDR2,99.9%
same,%Inh,DLK,0%
same,%Inh,DMPK2,0%
same,%Inh,DMPK,0%
same,%Inh,DRAK1,0%
same,%Inh,DRAK2,0%
same,%Inh,DYRK1A,0%
CN(c1ccccc1CNc1nc(Nc2ccc3c(c2)CC(=O)N3)ncc1C(F)(F)F)S(C)(=O)=O,%Inh,CSNK1G1,0%
same,%Inh,CSNK1G2,0%
same,%Inh,CSNK1G3,13%
same,%Inh,CSNK2A1; [1],70%
same,%Inh,CSNK2A2; [1],92.7%
same,%Inh,CTK,0%
same,%Inh,DAPK1,4%
same,%Inh,DAPK2,24%
same,%Inh,DAPK3,28%
same,%Inh,DCAMKL1,21%
same,%Inh,DCAMKL2,0%
same,%Inh,DCAMKL3,94.8%
same,%Inh,DDR1,12%
same,%Inh,DDR2,0%
same,%Inh,DLK,19%
same,%Inh,DMPK2,0%
same,%Inh,DMPK,25%
same,%Inh,DRAK1,96.5%
same,%Inh,DRAK2,98.4%
same,%Inh,DYRK1A,28%
C[C@@H]1CNc2c(sc3ccc4nc(-c5ccncc5)ccc4c23)C(=O)N1,%Inh,CSNK1G1,16%
same,%Inh,CSNK1G2,15%
same,%Inh,CSNK1G3,21%
same,%Inh,CSNK2A1; [1],38%
same,%Inh,CSNK2A2; [1],0%
same,%Inh,CTK,0%
same,%Inh,DAPK1,30%
same,%Inh,DAPK2,24%
same,%Inh,DAPK3,13%
same,%Inh,DCAMKL1,4%
same,%Inh,DCAMKL2,0%
same,%Inh,DCAMKL3,55%
same,%Inh,DDR1,0%
same,%Inh,DDR2,0%
same,%Inh,DLK,0%
same,%Inh,DMPK2,0%
same,%Inh,DMPK,27%
same,%Inh,DRAK1,99%
same,%Inh,DRAK2,98.3%
same,%Inh,DYRK1A,99.7%
CC(C)S(=O)(=O)N1CCN(Cc2ccc3c(c2)nc(NC(=O)c2ccsc2)n3C[C@H](O)c2ccccc2)CC1 [GW635815],%Inh,CSNK1G1,16%
same,%Inh,CSNK1G2,5%
same,%Inh,CSNK1G3,20%
same,%Inh,CSNK2A1; [1],6%
same,%Inh,CSNK2A2; [1],37%
same,%Inh,CTK,0%
same,%Inh,DAPK1,0%
same,%Inh,DAPK2,0%
same,%Inh,DAPK3,31%
same,%Inh,DCAMKL1,0%
same,%Inh,DCAMKL2,0%
same,%Inh,DCAMKL3,9%
same,%Inh,DDR1,46%
same,%Inh,DDR2,19%
same,%Inh,DLK,69%
same,%Inh,DMPK2,0%
same,%Inh,DMPK,0%
same,%Inh,DRAK1,72%
same,%Inh,DRAK2,11%
same,%Inh,DYRK1A,48%
CCCC(=O)Nc1n[nH]c2ncccc12 [SB-601436],%Inh,CSNK1G1,0%
same,%Inh,CSNK1G2,0%
same,%Inh,CSNK1G3,7%
same,%Inh,CSNK2A1; [1],1%
same,%Inh,CSNK2A2; [1],0%
same,%Inh,CTK,30%
same,%Inh,DAPK1,0%
same,%Inh,DAPK2,0%
same,%Inh,DAPK3,0%
same,%Inh,DCAMKL1,0%
same,%Inh,DCAMKL2,0%
same,%Inh,DCAMKL3,0%
same,%Inh,DDR1,0%
same,%Inh,DDR2,0%
same,%Inh,DLK,0%
same,%Inh,DMPK2,0%
same,%Inh,DMPK,0%
same,%Inh,DRAK1,2%
same,%Inh,DRAK2,0%
same,%Inh,DYRK1A,0%
O=C(Nc1ccc(Oc2ccc3nc(NC(=O)C4CC4)cn3n2)c(F)c1)c1cccn(-c2ccccc2)c1=O,%Inh,CSNK1G1,0%
same,%Inh,CSNK1G2,0%
same,%Inh,CSNK1G3,30%
same,%Inh,CSNK2A1; [1],0%
same,%Inh,CSNK2A2; [1],0%
same,%Inh,CTK,0%
same,%Inh,DAPK1,0%
same,%Inh,DAPK2,0%
same,%Inh,DAPK3,14%
same,%Inh,DCAMKL1,4%
same,%Inh,DCAMKL2,13%
same,%Inh,DCAMKL3,29%
same,%Inh,DDR1,99.1%
same,%Inh,DDR2,100%
same,%Inh,DLK,13%
same,%Inh,DMPK2,0%
same,%Inh,DMPK,0%
same,%Inh,DRAK1,0%
same,%Inh,DRAK2,0%
same,%Inh,DYRK1A,0%
CS(=O)(=O)c1cccc(CNc2nc(Nc3ccc4c(c3)[C@@H]3C[C@@H]4CNC3=O)ncc2C(F)(F)F)c1,%Inh,CSNK1G1,0%
same,%Inh,CSNK1G2,23%
same,%Inh,CSNK1G3,81%
same,%Inh,CSNK2A1; [1],34%
same,%Inh,CSNK2A2; [1],64%
same,%Inh,CTK,0%
same,%Inh,DAPK1,27%
same,%Inh,DAPK2,0%
same,%Inh,DAPK3,9%
same,%Inh,DCAMKL1,48%
same,%Inh,DCAMKL2,0%
same,%Inh,DCAMKL3,0%
same,%Inh,DDR1,0%
same,%Inh,DDR2,6%
same,%Inh,DLK,9%
same,%Inh,DMPK2,0%
same,%Inh,DMPK,0%
same,%Inh,DRAK1,96.3%
same,%Inh,DRAK2,96.4%
same,%Inh,DYRK1A,6%
